Measured values as given in PubChem BioAssay (Tox21).
Records with an inconclusive call do not appear. Activity calls are given as the source filed them. Unless noted, calls follow the shape of the dose curve; as a rule, active = well fitted curve in the direction sought with a large enough effect in the repeat runs; inconclusive = weak or mixed curves; inactive = no such curve, though single readings can be large; an effect the other way counts as inactive or inconclusive.

Legend:
[1] = qHTS assay to identify small molecule antagonists of the estrogen related receptor (ERR) signaling pathway from Tox21 library (AID 1224848); also: nearly all actives have a fitted effect of over 50% in size; also: potency is read from the fitted curve at half-maximal effect
Procedure, shortened: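 First, 2,000 ERR cells per well were plated and held 6 h at 37 C/5% CO2. Next, compounds in DMSO were pinned in and left 18 h at 37 C. Finally, ONE-Glo was added and luminescence read after 30 min at room temperature.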

[2] = qHTS assay to identify small molecule agonists of the estrogen related receptor (ERR) signaling pathway from Tox21 library (AID 1224849; calls by dose curve; also: nearly all actives have a fitted effect of over 15% in size); details: ERR reporter cell line, ONE-Glo luciferase, 18 h; at 92.4 µM (top of the series) unless noted
Procedure, shortened: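 Tox21 compounds tested for ERR agonism in an NTP reporter cell line: 18 h treatment at 37 C, then ONE-Glo luminescence.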

[3] = qHTS RealTime-Glo MT Cell Viability Assay in HepG2 cells - 24 hour (AID 1224867); also: nearly all actives have a fitted effect of over 50% in size; also: potency is read from the fitted curve at half-maximal effect
Procedure, shortened: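 Compound treatment began 5 h after plating HepG2 cells (600/well) with NanoLuc luciferase and prosubstrate. Plates stayed at 37 C for 40 h; luminescence was captured at six time points, 0 h through 40 h.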

[4] = qHTS RealTime-Glo MT Cell Viability Assay in HEK293 cells - 32 hour (AID 1224868); also: nearly all actives have a fitted effect of over 50% in size; also: potency is read from the fitted curve at half-maximal effect
Procedure, shortened: (§1)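 Quantitative high-throughput screen of the Tox21 10K library in HEK293: cells and RealTime-Glo reagents plated together, compound added at 5 h, luminescence monitored through 40 h at 37 C.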

[5] = A CellTox Green Cytotoxicity Assay to monitor cytotoxicity in HEK293 cells - 0 hour (AID 1224869); also: nearly all actives have a fitted effect of over 50% in size
Procedure, shortened: (§2)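 Tox21 screen in HEK293: membrane-impermeant cyanine dye fluoresces on binding dead-cell DNA; compound pinned 5 h post-seeding, plates held at 37 C, signal read repeatedly through 40 h.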

[6] = qHTS RealTime-Glo MT Cell Viability Assay in HepG2 cells - 40 hour (AID 1224870); also: nearly all actives have a fitted effect of over 50% in size; also: potency is read from the fitted curve at half-maximal effect
Procedure, shortened: (§3)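 HepG2 cells mixed with RealTime-Glo MT reagents (NanoLuc plus cell-permeant prosubstrate) were seeded at 600 cells/well, incubated 5 h at 37 C/5% CO2, then pinned with compounds in DMSO; nonlytic luminescence tracked viability during 40 h treatment.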

[7] = A CellTox Green Cytotoxicity Assay to monitor cytotoxicity in HEK293 cells - 40 hour (AID 1224871); also: nearly all actives have a fitted effect of over 45% in size; also: potency is read from the fitted curve at half-maximal effect
Procedure, shortened: as §2

[8] = qHTS RealTime-Glo MT Cell Viability Assay in HEK293 cells - 16 hour (AID 1224872); also: nearly all actives have a fitted effect of over 50% in size; also: potency is read from the fitted curve at half-maximal effect
Procedure, shortened: as §1

[9] = qHTS RealTime-Glo MT Cell Viability Assay in HepG2 cells - 8 hour (AID 1224873); also: nearly all actives have a fitted effect of over 55% in size; also: potency is read from the fitted curve at half-maximal effect
Procedure, shortened: as §3

[10] = qHTS RealTime-Glo MT Cell Viability Assay in HEK293 cells - 40 hour (AID 1224874); details: RealTime-Glo luminescence; max response: stronger effect = lower value; also: nearly all actives have a fitted effect of over 50% in size; also: potency is read from the fitted curve at half-maximal effect
Procedure, shortened: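 HEK293 + NanoLuc + prosubstrate, 600 cells/well; 5 h, 37 C/5% CO2; compound 23 nL in DMSO by pintool; 37 C; luminescence read at 0, 8, 16, 24, 32 and 40 h time points.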
% is scaled to controls: 0 for no effect and ±100 for the full control effect.

Oc1ccc2c(c1)CCC2
inactive: Potency [1] | activity change, positive = activation [2] 7.55% | Potency [3] | Potency [4] | Potency [5] | Potency [6] | Potency [7] | Potency [8] | Potency [9]

O=S(=O)(c1ccc(OCc2ccccc2)cc1)c1ccccc1O
active: Potency [1] 19.3 µM | Potency [10] 19.5 µM
inactive: activity change, positive = activation [2] -29% | Potency [3] | Potency [7] | Potency [9]

O=C1CCC(=O)N1
inactive: Potency [1] | activity change, positive = activation [2] 0.296% | Potency [3] | Potency [5] | Potency [6] | Potency [9]

CC(C)(C)C1=CC(=O)C(C(C)(C)C)=CC1=O
inactive: Potency [1] | activity change, positive = activation [2] -2.14% [at 42.5 µM] | Potency [3] | Potency [5] | Potency [9]

Nc1ccc(F)c([N+](=O)[O-])c1
inactive: activity change, positive = activation [2] -30.4% | Potency [3] | Potency [4] | Potency [6] | Potency [7] | Potency [8] | Potency [9]
active: Potency [1] 34.4 µM

O=[N+]([O-])c1ccc(O)c2ncccc12
active: Potency [1] 5.31 µM | Potency [10] 9.52 µM
inactive: activity change, positive = activation [2] -55.9% [at 42.5 µM] | Potency [3] | Potency [5] | Potency [8]

Cc1cccc2c1ccc1ccccc12
inactive: activity change, positive = activation [2] -38.7% | Potency [3] | Potency [4] | Potency [6] | Potency [8] | Potency [9]
active: Potency [1] 24.3 µM

Nc1ccc2c(S(=O)(=O)O)cccc2c1S(=O)(=O)O
inactive: Potency [1] | activity change, positive = activation [2] -1.51% [at 42.5 µM] | Potency [3] | Potency [4] | Potency [5] | Potency [8] | Potency [9] | max response [10] 5.38%

CC/C=C(\C)C=O
inactive: Potency [1] | activity change, positive = activation [2] 5.99% | Potency [3] | Potency [4] | Potency [6] | Potency [8] | Potency [9]

O=c1[nH]cccc1O
inactive: activity change, positive = activation [2] -37% | Potency [3] | Potency [4] | Potency [5] | Potency [8] | Potency [9]
active: Potency [1] 19.3 µM

N#CCCOCCC#N
inactive: Potency [1] | activity change, positive = activation [2] 1.08% | Potency [3] | Potency [4] | Potency [8] | Potency [9] | max response [10] 2.28%

CCOC(=O)C1=NN(c2ccc(Cl)cc2Cl)C(C)(C(=O)OCC)C1 (stereo not given)
active: Potency [1] 48.6 µM
inactive: activity change, positive = activation [2] -36.6% | Potency [3] | Potency [5] | Potency [6] | Potency [7] | Potency [9]

CCCCCCCCOC(=O)c1cc(O)c(O)c(O)c1
inactive: activity change, positive = activation [2] -45.2% | Potency [5]
active: Potency [1] 3.44 µM | Potency [3] 19.5 µM | Potency [4] 11 µM | Potency [8] 6.92 µM | Potency [9] 17.4 µM | Potency [10] 11 µM

CCCCCc1ccc(O)cc1
active: Potency [7] 34.7 µM
inactive: Potency [1] | activity change, positive = activation [2] 1.58% | Potency [3] | Potency [5] | Potency [6] | Potency [9]

N#Cc1nc(Cl)c(Cl)c(Cl)c1Cl
active: Potency [1] 9.69 µM | Potency [3] 24.5 µM | Potency [4] 2.19 µM | Potency [6] 17.4 µM | Potency [7] 1.55 µM | Potency [8] 2.45 µM | Potency [10] 2.19 µM
inactive: activity change, positive = activation [2] -76.2%

Cc1ccc2n[nH]nc2c1
inactive: Potency [1] | activity change, positive = activation [2] 4.26% | Potency [3] | Potency [4] | Potency [5] | Potency [7] | Potency [8] | Potency [9] | max response [10] -0.793%

CCc1cccc(CC)c1
inactive: Potency [1] | activity change, positive = activation [2] -2.59% | Potency [3] | Potency [5] | Potency [7] | Potency [8] | Potency [9]

C1CCSC1
inactive: Potency [1] | activity change, positive = activation [2] 0.687% | Potency [3] | Potency [5] | Potency [6] | Potency [9]

CN(C)CCOc1ccc(/C(=C(/CCCl)c2ccccc2)c2ccccc2)cc1
active: Potency [1] 51 µM | Potency [3] 40.9 µM | Potency [4] 36.4 µM | Potency [8] 36.4 µM | Potency [9] 36.4 µM
inactive: activity change, positive = activation [2] -52.6% | Potency [5]

COc1ccc(OC)c(N=Nc2c(O)ccc3ccccc23)c1
inactive: Potency [1] | activity change, positive = activation [2] -14.1% | Potency [3] | Potency [5] | Potency [6] | Potency [7]

CCN(CCC#N)c1ccc(N=Nc2ccc([N+](=O)[O-])cc2)cc1
active: activity change, positive = activation [2] 15.7%
inactive: Potency [1] | Potency [3] | Potency [4] | Potency [6] | Potency [7] | Potency [8] | Potency [9]

Oc1cccc2c(O)cccc12
inactive: Potency [1] | activity change, positive = activation [2] -6.39% | Potency [3] | Potency [5] | Potency [7] | Potency [9] | max response [10] 3.51%

CN1CC[C@H](c2c(O)cc(O)c3c(=O)cc(-c4ccccc4Cl)oc23)[C@H](O)C1
active: Potency [4] 0.19 µM | Potency [10] 0.19 µM
inactive: Potency [1] | activity change, positive = activation [2] 28.6% [at 42.5 µM] | Potency [3] | Potency [5] | Potency [9]

C=CCc1cc(S(=O)(=O)c2ccc(O)c(CC=C)c2)ccc1O
active: Potency [1] 61.1 µM | Potency [4] 27.5 µM | Potency [8] 27.5 µM | Potency [10] 24.5 µM
inactive: activity change, positive = activation [2] -45.3% | Potency [5] | Potency [7]

Nc1ccc(Oc2cccc(Oc3ccc(N)cc3)c2)cc1
active: Potency [1] 4.33 µM
inactive: activity change, positive = activation [2] -57.1% | Potency [3] | Potency [5] | Potency [7] | Potency [8] | Potency [9]

Oc1ccc(Cl)cc1C1CCCC1
active: Potency [8] 24.5 µM
inactive: Potency [1] | activity change, positive = activation [2] 6.21% | Potency [3] | Potency [5] | Potency [6] | Potency [9] | max response [10] -29.3%

CCCOC(=O)c1ccc(O)cc1
inactive: Potency [1] | Potency [3] | Potency [6] | Potency [9]
active: activity change, positive = activation [2] 17.7% | Potency [8] 49 µM

CN1CCN(CCCN2c3ccccc3Sc3ccc(C(F)(F)F)cc32)CC1
active: Potency [1] 33.5 µM | Potency [3] 23.9 µM | Potency [4] 23.9 µM | Potency [7] 26.8 µM | Potency [8] 21.3 µM | Potency [10] 23.9 µM
inactive: activity change, positive = activation [2] -69.1% [at 42.5 µM] | Potency [5]

Clc1cccc(Cl)n1
inactive: Potency [1] | activity change, positive = activation [2] 0.024% | Potency [3] | Potency [4] | Potency [6] | Potency [8] | Potency [9] | max response [10] 3.2%

CCCCCCCCSCc1cc(C)c(O)c(CSCCCCCCCC)c1
inactive: Potency [1] | activity change, positive = activation [2] 3.09% | Potency [3] | Potency [4] | Potency [6] | Potency [7] | Potency [9] | max response [10] -17.7%

Cc1ccc(Cl)c(N)c1Cl
inactive: Potency [1] | activity change, positive = activation [2] -0.961% | Potency [3] | Potency [4] | Potency [5] | Potency [8] | Potency [9] | max response [10] -1.11%

CSc1ccc(O)cc1C
inactive: Potency [1] | activity change, positive = activation [2] -0.368% | Potency [3] | Potency [5] | Potency [6] | Potency [7] | Potency [8] | Potency [9]

O=C1c2ccccc2C(=O)c2c(Cl)cccc21
inactive: Potency [1] | activity change, positive = activation [2] 1.21% [at 42.5 µM] | Potency [3] | Potency [5] | Potency [6] | Potency [7] | Potency [9]

c1ccc(C[P+](c2ccccc2)(c2ccccc2)c2ccccc2)cc1
active: Potency [1] 1.72 µM | Potency [4] 1.55 µM | Potency [10] 1.38 µM
inactive: activity change, positive = activation [2] -56.8% | Potency [3] | Potency [5] | Potency [9]

C=C1CC[C@H]2O[C@]2(C)CC[C@@H]2[C@@H]1CC2(C)C
inactive: Potency [1] | activity change, positive = activation [2] 2.38% | Potency [3] | Potency [5] | Potency [6] | Potency [7] | Potency [9]

C[C@H]1O[C@@H](O[C@H]2CC[C@@]3(C)[C@H](CC[C@@H]4[C@@H]3C[C@@H](O)[C@]3(C)[C@@H](C5=CC(=O)OC5)CC[C@]43O)C2)C[C@H](O)[C@@H]1O[C@H]1C[C@H](O)[C@H](O[C@H]2C[C@H](O)[C@H](O[C@@H]3O[C@H](CO)[C@@H](O)[C@H](O)[C@H]3O)[C@@H](C)O2)[C@@H](C)O1
active: Potency [1] 0.376 µM | Potency [4] 0.239 µM | Potency [10] 0.239 µM
inactive: activity change, positive = activation [2] -54.9% [at 42.5 µM] | Potency [3] | Potency [6] | Potency [7] | Potency [9]

c1ccc(-c2ccc(C(c3ccccc3)n3ccnc3)cc2)cc1 (stereo not given)
active: Potency [1] 23.7 µM | Potency [4] 30.1 µM | Potency [10] 26.8 µM
inactive: activity change, positive = activation [2] -54.4% [at 42.5 µM] | Potency [3] | Potency [6] | Potency [9]

Cn1ccnc1
inactive: Potency [1] | activity change, positive = activation [2] 1.09% | Potency [3] | Potency [4] | Potency [7] | Potency [8] | Potency [9]

CCC(C)(C)c1ccc(CC(C)CN2C[C@@H](C)O[C@@H](C)C2)cc1 (stereo not given in full)
inactive: activity change, positive = activation [2] -22.5% [at 42.5 µM] | Potency [3] | Potency [4] | Potency [6] | Potency [8] | Potency [9] | max response [10] -25.5%
active: Potency [7] 23.9 µM

Cc1cc(F)ccc1-c1cc(N2CC[C@@H](O)[C@H]2CO)ncc1N(C)C(=O)C(C)(C)c1cc(C(F)(F)F)cc(C(F)(F)F)c1
inactive: Potency [5]
active: Potency [3] 38.3 µM | Potency [4] 17.1 µM | Potency [6] 43 µM | Potency [7] 43 µM | Potency [8] 30.4 µM | Potency [9] 38.3 µM | Potency [10] 17.1 µM
